Article PMC4552634, “A New Set of Chemical Starting Points with Plasmodium falciparum Transmission-Blocking Potential for Antimalarial Drug Discovery” (PLoS ONE, 2015)
The campaign covered roughly 13,000 compounds. About 3,200 (25%) showed an effect of 50% or more. The list shows a part of the results.

Test system: P. falciparum stage V gametocytes
Set-up: BacTiter-Glo ATP luminescence viability of purified stage V gametocytes in 384-well plates, per cent inhibition versus DMSO
Details: 48 h, 5 µM; inhibitor

Q: Which “% Inhibition” value does the source give for `COCCN1CCN(Cc2ccc(-c3ccc(-c4nc5ccc(F)cc5[nH]4)cc3)cc2)CC1` [TCMDC-133022] here?
A: -25.91%

Q: How did the “% Inhibition” value turn out when `CC(C)CNCc1cccc(-c2ccccc2CNC2CCN(Cc3ccccc3)CC2)c1` [TCMDC-140469] was run?
A: 76.18%

Q: `CS(=O)(=O)c1ccccc1CNC(=O)c1ccc(-c2cccc(-c3nc4cc(C(F)(F)F)ccc4[nH]3)c2)cc1` [TCMDC-132504] was tested. Which “% Inhibition” value did it give?
A: -46.91%

Q: `O=C(NC1CCC(CN2CCC(c3c[nH]c4ccccc34)CC2)CC1)c1csc(-c2cccc(Cl)c2Cl)n1` (stereo not drawn) [TCMDC-140351] was tested. Which “% Inhibition” value did it give?
A: -28.23%

Q: With `CCCCCCn1c2c(c(=N)c3c1CCC3)CCC2` [TCMDC-125620] as the compound, how does the “% Inhibition” value read?
A: 20.05%

Q: `COc1cc(C)nc2ccc(NC(=O)COCC(=O)Nc3ccc4nc(C)cc(OC)c4c3)cc12` [TCMDC-139461] was tested. Which “% Inhibition” value did it give?
A: 62.71%

Q: How did the “% Inhibition” value turn out when `O=S(=O)(c1cc(Cl)ccc1Cl)N1CCCCC(c2ccc(C(F)(F)F)cc2)=N1` [TCMDC-134538] was run?
A: -6.074%

Q: For `O=C(Nc1ccc(Cl)cc1)Nc1cccc(-c2cccc(-c3nc4ccc(F)cc4[nH]3)c2)c1` [TCMDC-133185], which “% Inhibition” value is on record?
A: -67.78%

Q: With `CCn1c(-c2nonc2N)nc2c(-c3cccc(NC(=O)Nc4cccc(C(F)(F)F)c4)c3)ncc(OCCCN)c21` [TCMDC-136178] as the compound, how does the “% Inhibition” value read?
A: 94.17%

Q: For `CN(C)CC1CCCN1Cc1ccccc1-c1cnn(C)c(=O)c1Oc1ccc(F)cc1` (stereo not drawn) [TCMDC-135098], which “% Inhibition” value is on record?
A: 10.73%

Q: For `O=C(/C=C/c1ccccc1Cl)Nc1ccc(Br)c(OCCN2CCN(CCN3CCOCC3)CC2)c1` [TCMDC-140958], which “% Inhibition” value is on record?
A: -23.86%

Q: Which “% Inhibition” value does the source give for `Nc1ccc(-c2ccc(NC(=O)Nc3cc(C(F)(F)F)ccc3F)cc2)cn1` [TCMDC-133410] here?
A: 11.7%

Q: With `CCn1cc2c3c(cc(C(=O)N[C@@H](Cc4ccccc4)[C@H](O)CNC4CCOCC4)cc31)N(C)S(=O)(=O)CC2` [TCMDC-135785] as the compound, how does the “% Inhibition” value read?
A: -5.565%

Q: Which “% Inhibition” value does the source give for `Cc1[nH]c(C)c(-c2ccc(C(=O)c3ccccc3)cc2)c(=O)c1Br` [TCMDC-137419] here?
A: 74.6%

Q: Which “% Inhibition” value does the source give for `CC(C)(C)C(=O)Nc1ccccc1Oc1ccc(Cl)cc1` [TCMDC-137332] here?
A: 6.336%

Q: `Cc1cc2c(NC(=O)NC3CCN(CCc4cccc(Cl)c4)CC3)cccc2cn1` [TCMDC-141801] was tested. Which “% Inhibition” value did it give?
A: 1.957%

Q: For `c1cc(CN2CCN(CCN3CCOCC3)CC2)cc(-c2cccc(-c3nc4ccccc4[nH]3)c2)c1` [TCMDC-133922], which “% Inhibition” value is on record?
A: -15.36%

Q: How did the “% Inhibition” value turn out when `FC(F)(F)Oc1ccc(-c2cnc3ccc(NCc4ccncc4)nn23)cc1` [TCMDC-136681] was run?
A: 34.75%

Q: How did the “% Inhibition” value turn out when `CCn1c(-c2nonc2N)nc2c(-c3cccc(NC(=O)Nc4ccc(C#N)cc4)c3)ncc(OCCCN)c21` [TCMDC-136194] was run?
A: 88.46%

Q: How did the “% Inhibition” value turn out when `CC(C)(C)c1ccc2nc(-c3ccc(/C=C/C(=O)NCc4ccc(Cl)c(Cl)c4)cc3)[nH]c2c1` [TCMDC-140457] was run?
A: 61.32%

Q: For `O=C(Nc1cccc(-c2nc3ccccc3s2)c1)c1ccccc1[N+](=O)[O-]` [TCMDC-125736], which “% Inhibition” value is on record?
A: -19.42%

Q: Which “% Inhibition” value does the source give for `CC(C)(C)c1nn(-c2ccccc2)c2[nH]c(=O)c(CNCc3ccccc3)cc12` [TCMDC-123911] here?
A: -3.272%

Q: Which “% Inhibition” value does the source give for `Clc1cc(Nc2ccnc3ccc(Br)cc23)ccc1Oc1ccc2ccccc2c1Cl` [TCMDC-124239] here?
A: 37.87%

Q: With `COc1cc2nc(N3CCC(c4ccccc4)CC3)nc(NCc3ccc(=O)[nH]c3)c2cc1OC` [TCMDC-136497] as the compound, how does the “% Inhibition” value read?
A: -1.844%

Q: Which “% Inhibition” value does the source give for `Cc1nn(-c2ccccc2)nc1C(=O)N(Cc1ccc(-c2ccc(CNCCc3ccc(S(C)(=O)=O)cc3)cn2)cc1)C(C)CN(C)C` (stereo not drawn) [TCMDC-141524] here?
A: 25.84%

Q: With `Cc1cccc2[nH]c(-c3ccc(-c4ccc(CNCc5ccccc5)cc4)cc3)nc12` [TCMDC-132701] as the compound, how does the “% Inhibition” value read?
A: -18.64%

Q: With `N#Cc1c(N)n(CCc2ccc(F)cc2)c2nc3ccccc3nc12` [TCMDC-125779] as the compound, how does the “% Inhibition” value read?
A: 44.22%

Q: How did the “% Inhibition” value turn out when `OC(CNCc1ccccc1OCc1ccccc1)c1cc(Br)cs1` (stereo not drawn) [TCMDC-140398] was run?
A: 22.96%

Q: For `Cc1cccc(Nc2nc(NCCCCN)nc3cc[nH]c(=O)c23)c1` [TCMDC-134946], which “% Inhibition” value is on record?
A: 47.91%

Q: With `COc1csc2cc(Br)ccc12` [TCMDC-139000] as the compound, how does the “% Inhibition” value read?
A: 9.347%

Q: Which “% Inhibition” value does the source give for `O=C(NCC1CCC(C(=O)NCCN2CCCCC2)CC1)c1ccc(O)c(-c2ccc(Cl)c(Cl)c2)c1` (stereo not drawn) [TCMDC-140889] here?
A: 5.118%

Q: How did the “% Inhibition” value turn out when `CC(=O)Nc1cccc(-c2cn(-c3ccc(OCc4cccc(F)c4)c(Cl)c3)c3ncncc23)c1` [TCMDC-135093] was run?
A: -24.36%

Q: For `O=C(NCc1ccc(Cl)c(Cl)c1)c1ccc(-c2nc3ccc(F)cc3[nH]2)cc1` [TCMDC-140448], which “% Inhibition” value is on record?
A: -30.61%

Q: How did the “% Inhibition” value turn out when `N#Cc1ccc(-c2ccc(C(=O)NCC3CCN(CCN4CCC(c5ccc6c(c5OCC(N)=O)CCCC6)CC4)CC3)cc2)cc1` [TCMDC-134563] was run?
A: 103.8%

Q: `O=C(Nc1ccccc1O)C1CCN(c2ncnc3cc(-c4ccc(F)cc4)sc23)CC1` [TCMDC-124822] was tested. Which “% Inhibition” value did it give?
A: -65.25%

Q: `COc1ccc2nccc([C@@H](O)CN3CCC(NC(=O)C(c4ccsc4)N4CCN(c5ccccc5)CC4)CC3)c2c1` (stereo partly drawn) [TCMDC-140985] was tested. Which “% Inhibition” value did it give?
A: -15.82%

Q: With `COc1cc(Cc2cnc(N)nc2N)cc(OC)c1OCCCCC(=O)O` [TCMDC-137352] as the compound, how does the “% Inhibition” value read?
A: 14.26%

Q: `O=C(CCCCCCc1ccccc1)Nc1ccc2nc3c(c(NCc4ccccc4)c2c1)CCCC3` [TCMDC-139063] was tested. Which “% Inhibition” value did it give?
A: 91.52%

Q: `CC(=O)N(C)c1cccc(C(=O)Nc2cccc(-c3cccc(-c4nc5ccc(C(F)(F)F)cc5[nH]4)c3)c2)c1` [TCMDC-137069] was tested. Which “% Inhibition” value did it give?
A: 42.31%

Q: Which “% Inhibition” value does the source give for `CCCN1CCN(c2cc(NCC)c3c4c(onc24)-c2ccccc2C3=O)CC1` [TCMDC-123898] here?
A: -28.72%

Q: Which “% Inhibition” value does the source give for `CC1SC(=S)NC1C(=O)O` (stereo not drawn) [TCMDC-131380] here?
A: 9.711%

Q: Which “% Inhibition” value does the source give for `COc1ccc(CN2CCC(C(=O)Nc3cccc(-c4cccc(Cl)c4)c3)CC2)cc1O` [TCMDC-124610] here?
A: -57.51%

Q: With `CC(CO)(CO)NCc1cc2ccc3ccsc3c2c2ccccc12` [TCMDC-137753] as the compound, how does the “% Inhibition” value read?
A: 1.403%

Q: For `Cc1cc(C(=O)N[C@H]2CCN(Cc3ccc(OCCCN(C)C)cc3)C2)ccc1Br` [TCMDC-140368], which “% Inhibition” value is on record?
A: 17.03%

Q: With `CC(C)(C)c1ccc(O)c(CNC2CCCCC2)c1` [TCMDC-125856] as the compound, how does the “% Inhibition” value read?
A: 17.68%

Q: Which “% Inhibition” value does the source give for `CCOc1c(OC)ccc2c1CCN(CCN1CCC(NC(=O)c3ccc(-c4cccc(C(F)(F)F)c4C(F)(F)F)cc3)CC1)C2` [TCMDC-135432] here?
A: -45.25%

Q: For `Cc1cccc2[nH]c(-c3cccc(-c4ccc(NC(=O)C(C)CN5CCN(C)CC5)cc4)c3)nc12` (stereo not drawn) [TCMDC-137151], which “% Inhibition” value is on record?
A: 58.09%

Q: With `COc1ccc(-c2cccc(CNC3CCN(CC4Cn5c(=O)ccc6ccc(F)c4c65)CC3)c2)cc1` (stereo not drawn) [TCMDC-134414] as the compound, how does the “% Inhibition” value read?
A: -11.45%

Q: Which “% Inhibition” value does the source give for `COc1ccc(NC(=O)c2ccc(-c3cc(NC(=O)c4ccnc(N5CCCC5)c4)ccc3C)s2)cc1N1CCN(C)CC1` [TCMDC-136373] here?
A: 32.31%

Q: For `O=C(Nc1ccccc1F)N(CCCn1ccnc1)Cc1csc(-c2ccc(CNCc3ccccc3)cc2)n1` [TCMDC-141643], which “% Inhibition” value is on record?
A: 22.98%

Q: With `Nc1nc(N)c2c(Sc3ccc(F)cc3)cccc2n1` [TCMDC-137179] as the compound, how does the “% Inhibition” value read?
A: 36.57%

Q: Which “% Inhibition” value does the source give for `N=c1c(C(=O)NCc2ccccc2)cc2c(=O)n3ccccc3nc2n1CCc1ccccc1` [TCMDC-124378] here?
A: 0.2894%

Q: How did the “% Inhibition” value turn out when `CCCCCC(NCCCC)c1ccc(OCCOc2ccc(C(CCCCC)NCCCC)cc2)cc1` (stereo not drawn) [TCMDC-137613] was run?
A: 107.4%

Q: Which “% Inhibition” value does the source give for `O=C(NCc1ccc(F)cc1)c1ccc(N2CCN(c3ccncc3)CC2)cn1` [TCMDC-135157] here?
A: 0.3973%

Q: `CN(c1ccc2c(c1)nc(Nc1cc(C(C)(C)C)on1)n2C)c1ccnc(Nc2ccc(CS(C)(=O)=O)cc2)n1` [TCMDC-141892] was tested. Which “% Inhibition” value did it give?
A: -9.766%

Q: `COc1cccc(Cn2ccc3c4c(N)nc(N)nc4ccc32)c1` [TCMDC-137811] was tested. Which “% Inhibition” value did it give?
A: 100%

Q: How did the “% Inhibition” value turn out when `COc1cccc(C2CCN(CCN3CCC(NC(=O)c4ccc(-c5ccc(C#N)cc5)cc4)CC3)CC2)c1` [TCMDC-138860] was run?
A: -1.987%

Q: Which “% Inhibition” value does the source give for `O=C(NCc1ccc(C(=O)NC2CCCCCC2)cc1)c1ccc(O)c(-c2ccc(Cl)c(Cl)c2)c1` [TCMDC-140846] here?
A: -16.48%

Q: For `CCNc1cc(C(=O)N[C@@H](Cc2ccccc2)[C@H](O)CNC(C)(C)Cc2cccc(Cl)c2)cc(N2CCCCS2(=O)=O)c1` [TCMDC-135309], which “% Inhibition” value is on record?
A: 13.84%

Q: With `C=C(C)Cn1cc(C2CCN(CCCCNC(=O)c3sc(-c4ccc(Cl)cc4Cl)nc3CO)CC2)c2ccccc21` [TCMDC-138873] as the compound, how does the “% Inhibition” value read?
A: -30.06%

Q: How did the “% Inhibition” value turn out when `COc1cc(NC(=O)C(c2ccc(Cl)cc2)C(C)C)cc(OC)c1OC` (stereo not drawn) [TCMDC-125118] was run?
A: 82.24%

Q: With `Cc1cc(NC(=O)NCCN2CCC(NC(=O)c3cccc(Br)c3)C2)c2ccccc2n1` (stereo not drawn) [TCMDC-136175] as the compound, how does the “% Inhibition” value read?
A: 92.91%

Q: Which “% Inhibition” value does the source give for `CN1CCCN(Cc2ccc(-c3cccc(NC(=O)c4cccc(F)c4)c3)cc2)CC1` [TCMDC-132646] here?
A: -5.89%

Q: Which “% Inhibition” value does the source give for `CN1CCN(CCCN(Cc2cccc(-c3ccc(CNCc4ccc5c(c4)OCO5)cc3)c2)C(=O)Nc2ccccc2)CC1` [TCMDC-140596] here?
A: 57.54%

Q: `O=C(COC(=O)c1cccc(S(=O)(=O)N2CCc3ccccc32)c1)NNC(=O)c1cccs1` [TCMDC-124334] was tested. Which “% Inhibition” value did it give?
A: 26.4%

Q: `O=C(Nc1ccc2nc(-c3ccccc3)[nH]c2c1)c1cc(-c2ccc3c(c2)OCCO3)n[nH]1` [TCMDC-134398] was tested. Which “% Inhibition” value did it give?
A: 9.818%

Q: For `COc1cc(C(=O)NCCCN2CCN(c3cccc(Cl)c3)CC2)ccc1-c1nc2cc(Cl)c(F)cc2[nH]1` [TCMDC-140095], which “% Inhibition” value is on record?
A: -11.24%

Q: Which “% Inhibition” value does the source give for `CCOc1ccc(-c2nonc2NC(=O)c2cccs2)cc1OCC` [TCMDC-125207] here?
A: 83.06%

Q: How did the “% Inhibition” value turn out when `Cn1c(=N)n(CC(=O)OCc2ccc(OCc3ccccc3)cc2)c2ccccc21` [TCMDC-138698] was run?
A: 4.888%
